According to PubChem BioAssay AID1892 (NMMLSC, 2009):
Out of some 5,900 compounds screened, about 140 (2.4%) were called active. No stated cut-off is given here; in the data, active means binding response below about 16% or above about 210%; inactive means in between. Only a selection was taken, and actives are over-represented in it overall.

Target: Mitogen-activated protein kinase kinase kinase 2 (Homo sapiens) (UniProt Q9Y2U5)
Assay: modulators of MEK5 binding to wildtype MEKK2, confirmation, biochemical, single concentration, multiplex bead flow cytometry (AID 1892)
Settings: Alexa488-MEK5 binding to MEKK2 WT, at 10 µM, actives lie on both sides

Binding response (% of control), inactive:
Cc1onc(-c2ccccc2Cl)c1C(=O)OCC(=O)c1ccccc1 94%
O=C(NCCCN1CCN(c2ccc(F)cc2)CC1)Nc1ccc([N+](=O)[O-])cc1 129%
CCN(CC)CCC(c1ccc2c(c1)OCO2)c1c(OC)cc(OC)c2c(-c3ccccc3)cc(=O)oc12 (stereo not given) 134%
CCOC(=O)c1cc2occc2n1CC(=O)N1CCN(C(=O)c2ccco2)CC1 92%
Cc1ccccc1OCC(=O)Nc1ccc(N2CCN(C(=O)C(C)C)CC2)c(Cl)c1 93%
O=C(CN1CCN(C(=O)c2ccco2)CC1)Nc1ccc(Cl)c(C(F)(F)F)c1 112%
COC(=O)c1c(NC(=O)COC(=O)[C@@H](NS(=O)(=O)c2ccccc2)C(C)C)sc2c1CCC2 96%
Cc1cnc(NC(=O)Cn2cnc3c2c(=O)n(C)c(=O)n3C)s1 96%
C=CCn1c(P(C)(=O)O)nc2ccccc21 95%
Cc1c(-c2ccccc2)cn2c1-c1ccc(C)n1CC2 93%
CCOC(=O)CN(C)S(=O)(=O)c1ccc(-c2cc(C(=O)OC)sc2C(F)(F)F)cc1 101%
CCc1nnc(NC(=O)c2sc3nc(C)cc(COC)c3c2N)s1 107%
O=C(Nc1cccnc1)c1cc(Cl)ccc1Cl 109%
O=C(Nc1ccc(Cl)cn1)c1cnn2cccnc12 108%
Cc1c(S(=O)(=O)NCc2ccccc2)c(=O)n(C)c(=O)n1C 102%
CCOc1nnc(C)c2c(C)n(-c3cccc(Cl)c3)nc12 86%
O=c1c(/C=N/O)coc2ccc(Cl)cc12 100%
CN(C)CCCN(C(=O)c1ccc(S(=O)(=O)N2CCCc3ccccc32)cc1)c1nc2ccc(F)cc2s1 198%
COc1ccc(C2CC(=O)Nc3cc(C)c(C)cc32)c(OC)c1OC (stereo not given) 101%
CCOc1ccc(NC(=O)Nc2cc(C)ccc2OC)cc1 106%
CCOc1cc(C(=O)OCC(=O)Nc2cccc(C)c2)ccc1OCC(=O)N1CCOCC1 106%
COc1cccc(/C=N\NC(=O)C2=NNC(=O)C2C)c1O (stereo not given) 100%
O=C(Cc1cccc2ccccc12)Nc1ccc2oc(-c3ccccc3)nc2c1 115%
O=C(O)c1cc(Cl)c(Cl)cc1C(=O)Nc1cccc2ncccc12 99%
CCN(CC)CCCNC(=O)c1ccc2c(=O)n(Cc3ccc4c(c3)OCO4)c(=S)[nH]c2c1 128%
CC(=O)N1CCN(S(=O)(=O)c2ccc(C)c([N+](=O)[O-])c2)C1C(C)C (stereo not given) 97%
CCOC(=O)c1c(-c2ccccc2)csc1NC(=S)NC(=O)c1ccccc1 102%
COc1cccc(OCC(=O)NNC(=O)c2cnccn2)c1 98%
COc1cc(Br)c(-c2sc(Nc3ccccc3)n[n+]2-c2ccccc2)cc1OC 134%
CCCc1nnc(SCC(=O)N2C(C)CCCC2C)n1CC (stereo not given) 110%
O=C(c1ccc(Br)o1)N(c1ccccn1)C1CCCCC1 101%
CNC(C)C#Cc1ccc2sc3cc(OC)c(OC)cc3c(=O)c2c1 (stereo not given) 128%
O=C(OCc1cc(Cl)ccc1OC(F)F)c1cccnc1 95%
CC1(C)OC(=O)N2CCc3ccccc3C21C (stereo not given) 101%
CCOC(=O)C(NS(=O)(=O)c1ccc(C)cc1)(C(F)(F)F)P(=O)(OCC(C)C)OCC(C)C (stereo not given) 90%
CC(C)c1ccc(C(=O)NCCCc2ccccc2)cc1 94%
CCOc1ccc(S(=O)(=O)N(CC(=O)O)c2ccccc2)cc1 103%
Cc1nn(-c2ccccc2)c(NC(=O)c2cccs2)c(-c2ccc(Cl)cc2)c1=O 101%
c1ccc(CN2CCC(N=C3NN=C(c4ccc5c(c4)OCCO5)CS3)CC2)cc1 164%
CCNC(=O)CSc1nc(-c2ccccc2)cs1 99%
COc1cc2c(cc1OC)CN(C(=O)c1ccc(S(=O)(=O)N3CCCCCC3)cc1)CC2 97%
CNC(=O)/C(=C\C=C\c1ccccc1)NC(=O)c1ccc([N+](=O)[O-])cc1 99%
COc1ccc(SC[C@H](Cc2ccccc2)N2CCN(CCc3ccccc3)CCC2=O)cc1 129%
CN(C)CCCNC(=S)N1CCN(c2nc(-c3ccccc3)cs2)CC1 108%
Cc1ccc(C(=O)N/C(=C/c2ccco2)C(=O)NCCc2c[nH]c3ccccc23)cc1C 101%
O=C(O)CC(Cc1ccccc1)C(=O)Nc1ccc([N+](=O)[O-])cc1 (stereo not given) 96%
Cc1ccc(Nc2nc(CSc3nnc(-c4ccncc4)n3-c3ccccc3C)cs2)cc1 101%
COc1ccc(CC(=O)N2N=C(C)CC2(O)C(F)(F)F)cc1 (stereo not given) 96%
C=C(C)C1CC=C(C)/C(=N\NC(=O)CNc2ccccc2OC)C1 (stereo not given) 107%
CN(CC(=O)Nc1cccc(F)c1)CC(=O)Nc1cccc([N+](=O)[O-])c1 99%
CC(C)C(=O)N1c2ccccc2NC2=C(C(=O)CCC2)C1c1ccc(N(C)C)cc1 (stereo not given) 116%
CC1(C)Cc2cccc(OCC(=O)N3CCN(c4ccc([N+](=O)[O-])cc4)CC3)c2O1 99%
O=C(NC1CCN(Cc2ccccc2)CC1)c1ccc(Oc2cc(Cl)cc(Cl)c2)o1 138%
C[C@H]1CCC(=O)N([C@H](CSc2ccccc2)Cc2ccccc2)CC1 111%
Cc1ccccc1-c1ccc(Nc2ccc(C(=O)N3CCOCC3)cc2)nn1 103%
Cc1cccc(OCCNC(=O)CSc2ccc(C(F)(F)F)cc2[N+](=O)[O-])c1 104%
COc1ccc(C(=O)C[n+]2ccc(C)cc2)cc1 104%
C#CCOCCOCCOCCNc1nc(N2CCN(C(=O)[C@H](CCCCN)n3cc([C@@H](N)C(C)CC)nn3)CC2)nc(N2CCN(C(=O)[C@H](Cc3ccc(O)cc3)n3cc([C@@H](N)C(C)CC)nn3)CC2)n1 (stereo not given in full) 183%
O=C(Nc1ccn(Cc2ccccc2)n1)c1cccc(F)c1 105%
CCOC(=O)c1c(Cc2ccc(Cl)cc2)c[nH]c1C 105%
